Results on 20 compounds are retold here after PubChem BioAssay.

The structures appear in SMILES notation. A number with no mark means an inactive call. For some of these results: Results with a measured potency or affinity are listed apart. Calls of active or inactive are those of the source. Unless noted, no rule for the calls is given here.

Experiment [1] in a line: antimalarial activity against Dd2 strain (AID 2302;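 active = growth inhibition above 50% at the single 2 µM test dose, taken to imply half-maximal potency below 2 µM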;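 also: 0% = DMSO untreated growth and 100% = chloroquine plus artemisinin killed control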). The following applies: P. falciparum Dd2 in RBCs, LDH growth readout, 72 h; at 2 µM; hits give high values.
Experiment [2] can be described thus: human hepatoma cell viability loss – ATP luminescence, cytotoxicity control for P. falciparum antimalarial project, primary screen (AID 2303;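 active = inhibition above 50%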;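 also: 0% = DMSO wells and 100% = digitonin-killed cells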). The note with it: HepG2 viability, 24-48 h, at 10 µM, hits give high values.
The target of experiment [3] is L-lactate dehydrogenase (Plasmodium falciparum (isolate CDC / Honduras)) (UniProt Q27743). The experiment can be described thus: PfLDH activity inhibition – cell lysate, 3D7 strain, counter-screen for P. falciparum growth inhibition project (AID 2304).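 Also: 0% = vehicle and 100% = reference inhibitor.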 The note with it: P. falciparum 3D7 crude extract, LDH APAD/NBT absorbance; at 2 µM; hits give high values.
Experiment [4] is described as follows: inhibition of 3D7 malaria parasite growth – strain 3D7 (AID 2306).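 Also: 0% = DMSO wells and 100% = chloroquine plus artemisinin control wells.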 The following applies: P. falciparum 3D7 erythrocytic growth, LDH absorbance, 72 h; at 2 µM; hits give high values.
Experiment [5] has as its target Calcium-dependent protein kinase 1 (Plasmodium falciparum (isolate 3D7)) (UniProt P62344). Description: PfCDPK1 kinase inhibitors, biochemical, TCAMS library (AID 1159585; cut-off not given, nearly all actives have IC50 up to about 0.98 µM;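 also: inhibitors leave more ATP so luminescence rises with inhibition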). The following applies: recombinant PfCDPK1, Kinase-Glo ATP depletion luminescence.
The target of experiment [6] is Plasmodium falciparum protein kinase 6 (PK6, PF3D7_1337100) (UniProt Q8IDW1). Description: PfPK6 kinase inhibitors, biochemical, TCAMS library (AID 1159586). The following applies: recombinant PfPK6, Kinase-Glo ATP depletion luminescence. A general note: Kinase-Glo measures the ATP left after a reaction by luminescence.
Experiment [7] has as its target Protein kinase 7 (PK7), Plasmodium falciparum 3D7 (PF3D7_0213400) (UniProt Q7YTF7). Description: inhibition of Plasmodium PK7 catalytic activity – biochemical, TCAMS antimalarial set, Kinase-Glo luminescence (AID 1159587). The following applies: recombinant PfPK7, Kinase-Glo ATP depletion luminescence.
For experiment [8], the target named is Calcium-dependent protein kinase 4 (Plasmodium falciparum (isolate 3D7)) (UniProt Q8IBS5). The experiment can be described thus: PfCDPK4 kinase inhibitors, biochemical, TCAMS library (AID 1159588; cut-off not given, nearly all actives have IC50 up to about 0.91 µM). The note with it: recombinant PfCDPK4, Kinase-Glo ATP depletion luminescence.

In general, inhibition refers to the relative decrease from the control value, in per cent.

Calcium-dependent protein kinase 4 (Plasmodium falciparum (isolate 3D7)), sequence (Q8IBS5 whole entry, looked up): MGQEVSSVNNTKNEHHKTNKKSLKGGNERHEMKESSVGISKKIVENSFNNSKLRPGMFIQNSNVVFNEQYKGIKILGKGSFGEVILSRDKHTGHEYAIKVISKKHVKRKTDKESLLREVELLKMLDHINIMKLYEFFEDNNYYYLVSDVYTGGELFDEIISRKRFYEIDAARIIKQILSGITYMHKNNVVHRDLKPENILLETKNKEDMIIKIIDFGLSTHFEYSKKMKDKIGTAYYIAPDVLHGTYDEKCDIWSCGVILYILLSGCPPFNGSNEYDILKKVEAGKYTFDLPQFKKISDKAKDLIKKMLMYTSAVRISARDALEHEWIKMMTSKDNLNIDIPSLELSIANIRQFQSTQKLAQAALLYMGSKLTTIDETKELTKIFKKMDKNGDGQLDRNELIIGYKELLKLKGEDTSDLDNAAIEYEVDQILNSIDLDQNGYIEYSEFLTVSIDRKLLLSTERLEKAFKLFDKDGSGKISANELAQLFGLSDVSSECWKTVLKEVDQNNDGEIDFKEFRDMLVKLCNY
Plasmodium falciparum protein kinase 6 (PK6, PF3D7_1337100), sequence (Q8IDW1 1-305): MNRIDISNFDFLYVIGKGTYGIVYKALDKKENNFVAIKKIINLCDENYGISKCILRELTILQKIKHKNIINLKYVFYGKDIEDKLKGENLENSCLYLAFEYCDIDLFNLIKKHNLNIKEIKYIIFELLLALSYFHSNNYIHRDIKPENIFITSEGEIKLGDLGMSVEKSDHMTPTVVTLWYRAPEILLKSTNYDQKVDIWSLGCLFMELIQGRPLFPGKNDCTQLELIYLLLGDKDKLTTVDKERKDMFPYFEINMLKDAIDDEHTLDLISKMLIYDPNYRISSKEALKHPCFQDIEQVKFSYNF
L-lactate dehydrogenase (Plasmodium falciparum (isolate CDC / Honduras)), sequence (Q27743 whole entry, looked up): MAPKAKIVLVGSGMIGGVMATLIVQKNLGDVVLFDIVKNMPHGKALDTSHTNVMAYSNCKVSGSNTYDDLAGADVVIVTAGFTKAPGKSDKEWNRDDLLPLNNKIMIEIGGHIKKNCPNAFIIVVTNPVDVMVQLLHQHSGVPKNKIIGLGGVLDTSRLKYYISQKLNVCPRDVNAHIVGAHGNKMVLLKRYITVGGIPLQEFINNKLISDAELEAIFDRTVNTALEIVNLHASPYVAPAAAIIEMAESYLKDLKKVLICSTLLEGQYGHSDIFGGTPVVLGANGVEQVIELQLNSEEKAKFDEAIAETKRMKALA
Protein kinase 7 (PK7), Plasmodium falciparum 3D7 (PF3D7_0213400), sequence (Q7YTF7 1-343): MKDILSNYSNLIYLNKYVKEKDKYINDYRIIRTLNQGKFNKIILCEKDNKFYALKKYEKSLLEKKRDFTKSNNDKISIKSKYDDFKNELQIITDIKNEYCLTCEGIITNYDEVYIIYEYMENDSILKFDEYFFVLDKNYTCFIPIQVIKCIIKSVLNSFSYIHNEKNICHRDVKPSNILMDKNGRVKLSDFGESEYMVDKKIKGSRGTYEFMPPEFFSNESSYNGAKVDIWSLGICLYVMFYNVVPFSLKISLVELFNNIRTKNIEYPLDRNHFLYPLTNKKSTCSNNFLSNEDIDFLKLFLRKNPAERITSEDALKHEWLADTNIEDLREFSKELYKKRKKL
Calcium-dependent protein kinase 1 (Plasmodium falciparum (isolate 3D7)), sequence (P62344 whole entry, looked up): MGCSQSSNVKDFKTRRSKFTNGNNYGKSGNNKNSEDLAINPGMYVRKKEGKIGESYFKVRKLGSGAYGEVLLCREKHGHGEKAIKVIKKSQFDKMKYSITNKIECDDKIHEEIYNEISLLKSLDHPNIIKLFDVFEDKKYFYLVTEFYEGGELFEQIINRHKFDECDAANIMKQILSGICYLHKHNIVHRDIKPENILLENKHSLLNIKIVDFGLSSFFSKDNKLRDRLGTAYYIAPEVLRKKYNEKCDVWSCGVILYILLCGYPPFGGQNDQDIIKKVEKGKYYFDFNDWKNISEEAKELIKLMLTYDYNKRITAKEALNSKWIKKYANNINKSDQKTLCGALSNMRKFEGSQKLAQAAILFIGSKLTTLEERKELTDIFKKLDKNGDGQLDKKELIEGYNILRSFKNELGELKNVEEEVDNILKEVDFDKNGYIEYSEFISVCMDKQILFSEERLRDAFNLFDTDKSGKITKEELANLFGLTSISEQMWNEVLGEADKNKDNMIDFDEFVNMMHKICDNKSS

For `O=C(/C=C/c1cccc(Cl)c1)NCCCCCN1CCC(c2c[nH]c3ccccc23)CC1`, the values for the growth inhibition in experiment [1] and in experiment [4] were 17% and 89% (active), respectively. For the same compound, the inhibition was 46% in experiment [2] and -2% in experiment [3]. Also, the result in experiment [5], in experiment [6], in experiment [7] and in experiment [8] was inactive.
On to `O=C(Nc1ccc(Cn2ncc(N3CCNCC3)c(Cl)c2=O)cc1)Nc1ccc(-c2ccccc2)cc1`, for which the results for the growth inhibition in experiment [1] and in experiment [4] were 33% and 98% (active), respectively. Further, the figures for the inhibition in experiment [2] and in experiment [3] were 29% and -1%, respectively. Also, the outcome in experiment [5], in experiment [6], in experiment [7] and in experiment [8] was inactive.
Turning to `CCCCCN1CCCN(Cc2cccc(NC(=O)c3ccc4ccccc4c3)c2)CC1`, the figures for the growth inhibition in experiment [1] and in experiment [4] were 16% and 86% (active), respectively. Further, the inhibition in experiment [2] was 27%; in experiment [3] it was -5%. In addition, the outcome in experiment [5], in experiment [6], in experiment [7] and in experiment [8] was inactive.
Consider `O=C(Nc1ccc(OCc2ccccc2)cc1)c1nc2ccccc2nc1Cl`, for which the growth inhibition was 95% (active) in experiment [1] and 96% (active) in experiment [4]. Further, the values for the inhibition in experiment [2] and in experiment [3] were 48% and 3%, respectively. Besides, the result in experiment [5], in experiment [6], in experiment [7] and in experiment [8] was inactive.
Take `O=C(Nc1ccc(Cl)c(-c2nc3ccccc3[nH]2)c1)c1ccc(-c2ccc(Cl)cc2)o1`: the figures for the growth inhibition in experiment [1] and in experiment [4] were 22% and 89% (active), respectively. Also, the inhibition is 16% in experiment [2] and 0% in experiment [3]. For the same compound, the outcome in experiment [5], in experiment [6], in experiment [7] and in experiment [8] was inactive.
Consider `O=C(NC1CCN(Cc2ccccc2)CC1)c1cccc(-c2cc3cc(Cl)c(Cl)cc3[nH]2)c1`, for which the figures for the growth inhibition in experiment [1] and in experiment [4] were 86% (active) and 100% (active), respectively. The results for the inhibition in experiment [2] and in experiment [3] were 15% and -6%, respectively. Moreover, the outcome in experiment [5], in experiment [6], in experiment [7] and in experiment [8] was inactive.
For `Cc1cccc2[nH]c(-c3cccc(-c4ccc(NC(=O)Cc5cnc[nH]5)cc4)c3)nc12`, the growth inhibition in experiment [1] was 93% (active); in experiment [4], 101% (active). Besides, the inhibition was 4% in experiment [2] and -3% in experiment [3]. Besides, the outcome in experiment [5], in experiment [6], in experiment [7] and in experiment [8] was inactive.
`Nc1cccc(CNCc2cccc(-c3cccc(-c4nc5ccc(F)cc5[nH]4)c3)c2)c1`: the growth inhibition in experiment [1] was 82% (active); in experiment [4], 102% (active). Moreover, the inhibition is 5% in experiment [2] and -4% in experiment [3]. Moreover, the result in experiment [5], in experiment [6], in experiment [7] and in experiment [8] was inactive.
With `Cc1cnc(N2CCN(CC3CCN(C)CC3)CC2)nc1Oc1ccc(-n2ccnc2)cc1`, the growth inhibition is 66% (active) in experiment [1] and 99% (active) in experiment [4]. The inhibition in experiment [2] is 9%; in experiment [3] it was -3%. In addition, the outcome in experiment [5], in experiment [6], in experiment [7] and in experiment [8] was inactive.
`CCN(CC)CCNc1ccnc2[nH]c3ccc(Cl)cc3c12`: the growth inhibition in experiment [1] was 92% (active); in experiment [4], 100% (active). Further, the inhibition was 3% in experiment [2] and 1% in experiment [3]. Also, the result in experiment [5], in experiment [6], in experiment [7] and in experiment [8] was inactive.
Turning to `CCC[C@@H]([C@@H](CC1CCCCC1)C(=O)N[C@H](C(=O)Nc1nccs1)[C@@H](C)OCc1ccccc1)N(O)C=O`, the growth inhibition in experiment [1] was 99% (active); in experiment [4] it was 100% (active). In addition, the inhibition is 51% (active) in experiment [2] and -3% in experiment [3]. Moreover, the result in experiment [5], in experiment [6], in experiment [7] and in experiment [8] was inactive.
In the case of `c1cncc(-c2cccc(CNc3nccc(Nc4ccc(OCCN5CCOCC5)cc4)n3)c2)c1`, the growth inhibition in experiment [1] is 27%; in experiment [4], 93% (active). Besides, the inhibition was 1% in experiment [2] and -2% in experiment [3]. In addition, the result in experiment [5], in experiment [6], in experiment [7] and in experiment [8] was inactive.
As for `COc1ccc(-c2csc(N(CCCN(C)C)C(=O)c3cc4c(C)nn(-c5ccccc5)c4s3)n2)cc1`, the growth inhibition was 16% in experiment [1] and 102% (active) in experiment [4]. The inhibition was 100% (active) in experiment [2] and -2% in experiment [3]. In addition, the outcome in experiment [5], in experiment [6], in experiment [7] and in experiment [8] was inactive.
In the case of `CCCCN1CCN(Cc2cccc(NC(=O)c3ccc(Cl)c(Cl)c3)c2)CC1`, the growth inhibition in experiment [1] was 24%; in experiment [4], 88% (active). In addition, the inhibition in experiment [2] is 21%; in experiment [3], 1%. Also, the outcome in experiment [5], in experiment [6], in experiment [7] and in experiment [8] was inactive.
For the compound `Oc1ccc(Br)cc1-c1nc2ccc(Cl)cc2nc1-c1cc(Br)ccc1O`, the figures for the growth inhibition in experiment [1] and in experiment [4] were 64% (active) and 100% (active), respectively. Further, the results for the inhibition in experiment [2] and in experiment [3] were -4% and 5%, respectively. The outcome in experiment [5], in experiment [6], in experiment [7] and in experiment [8] was inactive.
As to `O=C(Nc1ccc(-n2ccc(C(F)(F)F)n2)cc1)c1cccs1`, the growth inhibition was 67% (active) in experiment [1] and 89% (active) in experiment [4]. In addition, the inhibition was 6% in experiment [2] and -6% in experiment [3]. Besides, the outcome in experiment [5], in experiment [6], in experiment [7] and in experiment [8] was inactive.
For the compound `Cc1cc(=O)[nH]c2cc(Nc3ccnc(Nc4cccc(C(N)=O)c4)n3)ccc12`, the values for the growth inhibition in experiment [1] and in experiment [4] were 98% (active) and 99% (active), respectively. The inhibition in experiment [2] is 27%; in experiment [3], -4%. Besides, the outcome in experiment [5], in experiment [6], in experiment [7] and in experiment [8] was inactive.
With `COc1ccc2nc(-c3ccccc3)cc(NN=Cc3ccncc3)c2c1`, the growth inhibition in experiment [1] is 27%; in experiment [4], 99% (active). For the same compound, the inhibition was 14% in experiment [2] and -2% in experiment [3]. Further, the outcome in experiment [5], in experiment [6], in experiment [7] and in experiment [8] was inactive.
Consider `COc1ccc(Br)cc1/C=C/C(=O)Nc1cccc(C2CCCN(C)C2)c1` (stereo not given), for which the growth inhibition was 30% in experiment [1] and 99% (active) in experiment [4]. Also, the inhibition is 12% in experiment [2] and 1% in experiment [3]. Moreover, the outcome in experiment [5], in experiment [6], in experiment [7] and in experiment [8] was inactive.
As to `CCn1c(-c2nonc2N)nc2cnc(Oc3cccc(NC(=O)c4ccc(OCCN(C(C)C)C(C)C)cc4)c3)cc21`, the growth inhibition was 10% in experiment [1] and 97% (active) in experiment [4]. Further, the inhibition in experiment [2] is 63% (active); in experiment [3], -6%. The result in experiment [5], in experiment [6], in experiment [7] and in experiment [8] was inactive.
